SMARCA2 activ – increases SMARCA2 function in MMTV reporter cells; activation, % at 9.1 µM; MG213 cells, MMTV-luciferase reporter, dexamethasone, overnight; AID 652017; 1% of 370,000 active; in the data active means activation above about 7.8%;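 further: 0% = vehicle wells and 100% = reference activator wells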
esBAF inh – blocks esBAF chromatin remodeling in mouse ES cells; Bmi1-luciferase knock-in reporter, 24 h; 100% = twice the neutral-well signal; reporter increase, % at 12.5 µM; 2% of 350,000 active; AID 602393; in the data active means activation above about 40%;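 further: 0% = median of the plate's neutral control wells and 100% = double that signal; a rise in the Bmi1 reporter signal indicates esBAF inhibition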
CDK5 inh – blocks human CDK5/p35 kinase activity; 0.01% of 330,000 active; Recombinant CDK5/p35, ADP-Glo luminescence, 60 min; inhibition, % at 10 µM; Q00535+Q15078;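 active means highest replicate inhibition of at least 50% and at least 75% of replicates reaching 50%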;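 further: plate controls were DMSO neutral control for no effect and GW8510 at 10 µM for full effect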
Target sequence (Q00535 whole entry, looked up): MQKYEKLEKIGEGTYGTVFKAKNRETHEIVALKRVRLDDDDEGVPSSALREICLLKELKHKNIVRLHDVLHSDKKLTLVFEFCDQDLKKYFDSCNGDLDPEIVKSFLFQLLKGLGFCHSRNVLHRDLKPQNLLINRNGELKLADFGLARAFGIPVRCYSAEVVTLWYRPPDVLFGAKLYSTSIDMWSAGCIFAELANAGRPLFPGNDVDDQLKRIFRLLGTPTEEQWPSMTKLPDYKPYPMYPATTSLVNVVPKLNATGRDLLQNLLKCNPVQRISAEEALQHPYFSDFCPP
Target sequence (Q15078 whole entry, looked up): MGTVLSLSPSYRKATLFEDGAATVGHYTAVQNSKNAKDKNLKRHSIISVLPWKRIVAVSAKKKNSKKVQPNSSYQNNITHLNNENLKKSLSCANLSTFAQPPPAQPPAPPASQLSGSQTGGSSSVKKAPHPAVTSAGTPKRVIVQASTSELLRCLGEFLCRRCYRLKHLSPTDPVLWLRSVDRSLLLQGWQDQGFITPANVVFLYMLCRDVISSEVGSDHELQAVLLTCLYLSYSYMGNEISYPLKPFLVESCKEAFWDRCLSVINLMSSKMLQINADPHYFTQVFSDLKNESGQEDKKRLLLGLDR
dFosB activator – enhances mouse delta FosB homodimer DNA binding; 0.99% of 340,000 active; P13346; activation, % at 25 µM; AID 493131; purified delta FosB, TAMRA-CDK5 oligo fluorescence polarization; percent of positive-control signal above neutral wells;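 active means mean activation above about 17%, with every replicate also reaching it, limit read from the data, passing the limit was not always enough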
Rtt109 HAT inh – inhibitors of Candida albicans Rtt109/Vps75 histone acetyltransferase | 0.16% of 330,000 active | Q5AAJ8 | inhibition, % at 34.9 µM | purified Rtt109/Vps75, ThioGlo CoA-SH fluorescence, 4 h;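 active means inhibition of at least 50% in every replicate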
DYRK1A inh – blocks rat Dyrk1A kinase activity. inhibition, % at 12.5 µM. 0.43% of 310,000 active. ADP-Glo luminescence, NFATc1 peptide. Q63470. AID 504441; in the data active means inhibition above about 50%;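 further: plate controls were vehicle with enzyme for no effect and no enzyme for full effect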
SMARCA2 conf – SMARCA2 activation, confirmation screen; MG213 cells, MMTV-luciferase with dexamethasone, luminescence, overnight; MG213 cells expressing E1A, Rb sequestered; DMSO wells 0%, reference activator 100%; 30% of 3,500 active; shares compounds with SMARCA2 activ; AID 652260; activation, % at 9.1 µM;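 active means activation above its plate's cutoff, the mean activation of tested wells plus 3 SD, cut at about 7.9% in these data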
VP16 Luc act – activates GAL4-VP16 luciferase, flagging SMARCA2 activator hits; shares compounds with SMARCA2 activ; HEK293 GAL4-VP16 pG5luc reporter, luciferase luminescence; scaled: DMSO wells 0%, SAHA wells 100%; activation, % at 9.1 µM; 41% of 3,500 active; AID 686939;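 active means activation above the solvent-only control well mean plus 3 SD, averaged across control plates, cut at about 5.2% in these data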
Active calls of the source: *; u = inconclusive; x = no result given. Compounds with a hit are over-represented: about 3.2% of the library has one in this group of screens.

SMILES	SMARCA2 activ	esBAF inh	CDK5 inh	dFosB activator	Rtt109 HAT inh	DYRK1A inh	SMARCA2 conf	VP16 Luc act
COc1cc2c(cc1OC)C(c1cc3ccc(C)cc3[nH]c1=O)N(C(=O)c1ccco1)CC2 (configuration not stated)	11.1*	-0.5	-0.1	-7.6	13.8	3.1	0.4	1.3
CCN1[C@H](C(=O)N2CCc3ccccc3C2)[C@@H](CO)[C@@H]2Cn3c(cccc3=O)[C@@H]21	x	-0.9	x	x	x	x	x	x
O=C(COC(=O)CCN1C(=O)c2ccccc2C1=O)Nc1ccc(S(=O)(=O)N2CCCC2)cc1	-4.5	-6.7	0.7	-4.9	x	1.5	x	x
Cc1nn(-c2ccccc2)c(Cl)c1C1C(C#N)=C(N)OC2=C1C(=O)CC(C)(C)C2 (configuration not stated)	-0.9	-3.8	0.5	-2.9	-5.8	-1.3	x	x
Cc1ccc2nc(SCC(=O)c3ccc(O)cc3O)[nH]c2c1	8.6*	62.2*	-1.0	10.3	1.9	-5.5	6.1	10.4*
COCC(=O)Nc1ccc2c(c1)OC[C@H](C)N(Cc1ccccn1)C[C@@H](C)[C@H](OC)CN(C)C2=O	x	-2.1	x	x	x	x	x	x
Cc1nn(-c2ccccc2)c(Cl)c1/C=N/Nc1ccc(Cl)c(C(=O)O)c1	8.9*	x	0.5	-3.6	1.7	1.7	9.4*	13.6*
CN1CCSc2ccc(C(=O)Nc3cc(F)ccc3F)cc21	11.0*	12.7	-1.1	-8.9	-10.5	2.0	3.0	12.2*
O=C(C[C@H]1C=C[C@H](NC(=O)Nc2ccc3c(c2)OCO3)[C@H](CO)O1)NCc1ccccc1	x	5.3	x	x	x	x	x	x
C[C@@H]1CCCCO[C@@H](CN(C)S(C)(=O)=O)[C@H](C)CN([C@@H](C)CO)C(=O)c2cc(NC(=O)C3CCCCC3)ccc2O1	x	-3.1	x	x	x	x	x	x
Cc1ccc(C(=O)NCCCc2ccccc2)c(C)c1	10.4*	x	0.3	-0.8	-17.9	3.8	13.3*	8.5*
O=C(C[C@@H]1C[C@H]2c3cc(NC(=O)NC4CCCC4)ccc3O[C@H]2[C@H](CO)O1)NCc1cccc(F)c1	x	3.4	x	x	x	x	x	x
COc1ccc(NC(=O)Nc2cccc3c2O[C@H](CN(C)C(=O)Nc2ccc(OC)cc2)[C@H](C)CN([C@@H](C)CO)C3=O)cc1	x	-1.8	x	x	x	x	x	x
N#Cc1ccccc1OCC(=O)Nc1ccc(S(=O)(=O)N2CCOCC2)cc1	9.6*	-0.8	-1.5	-5.4	13.5	2.9	2.0	0.6
O=C(C[C@H]1CC[C@H]2[C@@H](COC[C@@H](O)CN2Cc2cccc(Cl)c2)O1)N1CCCCC1	x	10.3	x	x	x	x	x	x
Cc1ccc(CNC(=O)C2CCC(CNc3nc(=S)[nH]c4ccccc34)CC2)cc1 (configuration not stated)	-1.5	-0.7	-7.2	u	-1.1	-1.6	x	x
CC(C)C(Cl)=NOC(=O)Nc1ccc(F)cc1	43.5*	x	2.1	4.9	5.1	-2.4	-15.0	1.7
CCCOc1ccc(C(=O)NNC(=S)NC(=O)c2cccs2)cc1	13.0*	-20.1	0.0	0.5	16.5	-0.7	2.9	-0.1
O=C(NNC(=O)C12CC3CC(CC(C3)C1)C2)c1cccc(O)c1	1.8	14.3	-2.0	-5.0	-4.9	-5.4	x	x
CCOc1ccc(NC(=S)Nc2cccc3cnccc23)cc1	-1.4	x	-1.7	-3.3	5.1	1.3	x	x
O=C(CSc1ccsc1[N+](=O)[O-])NCc1ccccc1	11.4*	29.8	0.5	-2.8	1.3	-3.0	7.3	3.2
COc1ccc(-n2c(C)c(C)c3c(NCCCO)ncnc32)cc1	10.7*	39.9	1.4	-9.4	-13.4	-1.1	-0.4	5.4*
COc1ccc(NC(=O)c2ccccc2)cc1	7.0	21.4	-0.5	4.5	6.0	8.2	x	x
O=C(C[C@@H]1CC[C@@H]2[C@H](COC[C@@H](O)CN2C(=O)Nc2ccccc2)O1)NCc1ccncn1	x	1.7	x	x	x	x	x	x
O=C(CCc1ccccc1)Nc1nc2n(n1)C(c1ccc(Cl)cc1)CC(=O)N2 (configuration not stated)	-0.3	-7.6	2.0	u	-5.0	1.3	x	x
SMILES	SMARCA2 activ	esBAF inh	CDK5 inh	dFosB activator	Rtt109 HAT inh	DYRK1A inh	SMARCA2 conf	VP16 Luc act
CCC(=O)C1CCCN(C(=O)CCc2nnc(C3(c4ccc(Cl)cc4)CCC3)o2)C1 (configuration not stated)	8.8*	50.2*	-2.8	-6.7	6.4	5.3	4.2	5.2*
Cc1cccn2cc(-c3cccc(NC(=O)c4cccs4)c3)nc12	9.4*	x	-4.0	8.3	14.1	1.3	6.0	1.5
N#Cc1ccccc1OCC(=O)OCC(=O)NC1CCCCC1	-0.1	1.6	2.4	2.4	-0.7	3.0	x	x
CCCc1ccc(OCc2ccc(C(=O)N/N=C/c3cccnc3)o2)cc1	11.2*	38.7	0.4	-4.5	-2.9	11.4	6.1	18.1*
CC(=O)N/C(N)=N/c1nc(=O)c2ccccc2s1	8.2*	x	1.4	-18.7	2.7	-0.8	13.1*	8.9*
COC(=O)CC1C(=O)NCCN1C(=O)c1ccc([N+](=O)[O-])cc1 (configuration not stated)	10.0*	-6.3	-0.8	0.8	-2.0	2.2	4.6	0.1
Cc1ccc(/C=C/C2=NN(C)C(=O)CC2)cc1	8.3*	38.3	1.1	0.1	-11.1	0.2	6.3	6.6*
CC(=O)N(C)C[C@H]1Oc2cc(C#CC3CC3)ccc2S(=O)(=O)N([C@@H](C)CO)C[C@@H]1C	x	5.0	x	x	x	x	x	x
Cc1ccc(NC(=S)NCc2cccs2)c(C)c1	10.2*	10.6	-0.7	2.2	-2.2	2.7	-1.7	1.4
Cc1ccc(Nc2nnc(SCC(=O)Nc3cccc(S(=O)(=O)N4CCCCC4)c3)s2)cc1	-1.2	x	-1.5	-6.5	-4.7	-4.4	x	x
Brc1ccccc1OCCCCCN1CCOCC1	10.0*	x	-1.1	-8.6	4.7	-2.7	0.8	4.7
c1ccc2c(c1)COc1c3cc4c(cc3nn1-2)OCO4	9.5*	25.0	x	x	x	x	15.2*	10.6*
CCOc1ccc(-c2cc(C(=O)NCc3ccc(F)cc3)[nH]n2)c(C)c1	-1.1	1.8	x	x	x	x	x	x
N#Cc1ccc2sn(-c3ccccc3)c(=O)c2c1	11.9*	31.5	x	x	x	x	7.9*	11.2*
CS(=O)(=O)Nc1ccc(C(=O)Nc2ccc3ccccc3c2)cc1	8.4*	15.6	-1.9	2.1	4.0	x	16.4*	7.2*
C[C@H]1CN([C@@H](C)CO)C(=O)c2cc(C#CC(C)(C)O)cnc2O[C@@H]1CN(C)C(=O)CN(C)C	x	-0.1	x	x	x	x	x	x
Cc1ccc(-n2c(=O)c3sccc3n(CC(=O)NC3CCCC3)c2=O)cc1	1.4	1.4	1.0	u	-5.3	-4.4	x	x
